Reference: PubChem BioAssay (NCATS)
Inconclusive results are not listed. Activity calls are given as the source filed them. Unless noted, calls follow the shape of the dose curve; as a rule, active = well fitted curve in the direction sought with a large enough effect; inconclusive = small, poorly fitted or top-dose-only effect, or another doubt; inactive = no such curve, though single readings can be large; an effect the other way counts as inactive or inconclusive.

Key:
[1] = biological target: Thioredoxin reductase 1, cytoplasmic (Rattus norvegicus) (UniProt O89049); experiment: qHTS Assay for Substrates of Mammalian Selenoprotein Thioredoxin Reductase 1 (TrxR1) (AID 488772);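 also: NADPH fluorescence in the first read after selenite addition and not the 8 min delta; series mostly up to about 57 µM; a drop in NADPH fluorescence below the no-compound background marks a TrxR1 substrate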
Outline: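 Quantitative HTS in Tris-HCl buffer at pH 7.5 with EDTA and Tween-20, using rat TrxR1, 400 uM NADPH and 400 uM selenite (final). A fall in initial NADPH fluorescence relative to background marked substrate behaviour.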

[2] = biological target: Thioredoxin reductase 1, cytoplasmic (Rattus norvegicus) (UniProt O89049); experiment: qHTS Assay for Inhibitors of Mammalian Selenoprotein Thioredoxin Reductase 1 (TrxR1) (AID 488773); details: Potency: inhibition; also: nearly all actives have a fitted effect of over 40% in size; also: potency is read from the fitted curve at half-maximal effect
Outline: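 Steps: enzyme (90 nM) plus NADPH (400 uM final), 5 min at ~22 deg C; compound added, 15 min; selenite (400 uM final) added; fluorescence followed for 8 min. Concentration-response curves derived from the normalized delta values.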

[3] = biological target: Flap endonuclease 1 (Homo sapiens) (UniProt P39748); experiment: qHTS Validation Assay for the Inhibitors of Human Flap endonuclease 1 (FEN1) (AID 488816)
Outline: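 FEN1, dispensed as a 10 nM reagent, was preincubated with pin-transferred compounds for 15 min at room temperature before substrate was added (50 nM final). Plates were read at 0 and 15 min, and a four-parameter Hill equation was fitted to the concentration-response data.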

[4] = biological target: Methanococcus maripaludis chaperonin (MmCpn) (UniProt Q6LX38); experiment: High-Throughput Screening for Modulators of Cytosolic Chaperonin Activity: MmCpn Primary Screen (AID 488978);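 also: 50 nM MmCpn enzyme hydrolysing 30 µM ATP at 37 °C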
Outline: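 ATPase activity of 50 nM MmCpn was assayed with 30 uM ATP, 10 minutes at 37C, after a 5 min compound preincubation at room temperature. ADP production was read as HTRF emission at 590 and 665 nm.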

[5] = biological target: D(1A) dopamine receptor (Homo sapiens) (UniProt P21728); experiment: HTS Assay for Allosteric Agonists of the Human D1 Dopamine Receptor: Primary Screen for Agonists (AID 488981); also: potency is read from the fitted curve at half-maximal effect
Outline: (§1)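 Tetracycline-induced HEK293 T-REx cells force-coupled to calcium signalling were incubated overnight at 30 C and dye-loaded at room temperature. Calcium flux over 180 s after compound addition flagged agonists; a further 180 s read after EC20 dopamine flagged potentiators.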

[6] = biological target: D(1A) dopamine receptor (Homo sapiens) (UniProt P21728); experiment: HTS Assay for Allosteric Agonists of the Human D1 Dopamine Receptor: Primary Screen for Potentiators (AID 488982)
Outline: as §1

[7] = biological target: D(1A) dopamine receptor (Homo sapiens) (UniProt P21728); experiment: HTS Assay for Allosteric Agonists of the Human D1 Dopamine Receptor: Primary Screen for Antagonists (AID 488983);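 also: calcium flux response to an EC80 dopamine challenge measured with no-wash dye; nearly all actives have a fitted effect of over 65% in size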; also: potency is read from the fitted curve at half-maximal effect
Outline: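 Tetracycline-induced HEK293 T-REx D1 line, force-coupled to calcium flux, read with no-wash calcium dye. Compound added after 10 s baseline, read 180 s for agonism, then EC80 dopamine added and read a further 180 s.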

[8] = Validation screen for small molecules that induce genotoxicity in human embryonic kidney (HEK293T) cells expressing luciferase-tagged ELG1 (AID 493106); also: potency is read from the fitted curve at half-maximal effect
Outline: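 HEK293T cells expressing luciferase-tagged ELG1, 2,000 cells/well, exposed to compound 16 hr at 37 °C, 5% CO2. Luciferase read after ONE-Glo, 30 min at room temperature; increased signal indicates genetic stress.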

[9] = qHTS for Inhibitors of Cell Surface uPA Generation: Validation Assay (AID 493164)
Outline: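 RAW 264.7 cells (4000/well) were plated overnight, then exposed for 18 h at 37 C, 5% CO2 to compounds in a 7-point 1:5 titration (2.45 nM–38.3 uM final). Intracellular ATP was read by ATP-Lite luminescence.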

[10] = biological target: M-phase phosphoprotein 8 (Homo sapiens) (UniProt Q99549); experiment: qHTS Validation Assay for Inhibitors for MPP8 Chromodomain Interactions with Methylated Histone Tails (AID 488949); also: nearly all actives have a fitted effect of over 55% in size; also: potency is read from the fitted curve at half-maximal effect
Outline: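 AlphaScreen proximity signal from streptavidin donor and Ni-chelate acceptor beads (10 ug/mL each) reported binding of MPP8 to trimethyl-K9 H3(1-18) peptide, both at 50 nM. The complex formed 30 min before a 30 min compound exposure at room temperature, in PBS pH 7.4.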

[11] = biological target: Chromobox protein homolog 1 (Homo sapiens) (UniProt P83916); experiment: qHTS Validation Assay for Inhibitors of HP1-beta Chromodomain Interactions with Methylated Histone Tails (AID 488953); also: nearly all actives have a fitted effect of over 50% in size; also: potency is read from the fitted curve at half-maximal effect
Outline: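 HP1-beta (50 nM) preformed 30 min with biotinylated H3(1-18)K9me3 peptide (50 nM) in PBS pH 7.4, 0.01% Tween-20. Compounds added for 30 min at room temperature. Complex disruption read by AlphaScreen with streptavidin donor/nickel chelate acceptor beads (10 ug/mL each).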

[12] = biological target: Transient receptor potential cation channel subfamily V member 1 (Homo sapiens) (UniProt Q8NER1); experiment: HTS Assay for Compounds that Act as Enhancers of the Vanilloid Receptor 1 (AID 488979)
Outline: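 TRPV1-expressing cells loaded with Fluo-8 calcium dye; compounds added and calcium influx read kinetically for 3 min (agonist phase), then capsaicin at EC20 added and read 2 min more for enhancement. Fluorescence ex 480/em 520 nm.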

[13] = biological target: Thyrotropin receptor (Homo sapiens) (UniProt P16473); experiment: qHTS Assay for Antagonists of the Thyroid Stimulating Hormone Receptor (AID 488980); also: series mostly up to about 58 µM
Outline: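 Inhibition of cAMP raised by EC80 TSH (4 nM final) was read by HTRF, with lysate cAMP competing against cAMP-d2 for cryptate antibody after 30 min at room temperature. The cells were transfected HEK293 held in phosphodiesterase inhibitor RO 20-1724 at 70 uM.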

[14] = Nrf2 qHTS screen for inhibitors: Validation (AID 493153; active = well fitted inhibition curve with a large enough effect in the main read-out, with a control signal flat, not every such curve was filed as active); details: Potency: luciferase luminescence; viability change: measured here: cytotoxicity max response
Outline: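 A549 cells carrying ARE-firefly luciferase reporter, 5000 cells/well in 5% FBS OPTI-MEM, treated with compound over a concentration series for 18-24 h at 37 C. Luciferase luminescence gave Nrf2 activity; CellTiter-Fluor fluorescence gave viability.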

[15] = biological target: Galactokinase (Homo sapiens) (UniProt P51570); experiment: qHTS Validation Assay for Inhibitors of Human Galactokinase (GALK) (AID 493189)
Outline: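 Inhibition was measured as remaining ATP, detected by luciferase luminescence after a 1 h room-temperature reaction. Final conditions: 5 nM GALK, 100 uM galactose, 35 uM ATP, pH 8.0 HEPES buffer.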

[16] = biological target: ATPase family AAA domain-containing protein 5 (Homo sapiens) (UniProt Q96QE3); experiment: Validation screen for small molecules that inhibit ELG1-dependent DNA repair in human embryonic kidney (HEK293T) cells expressing luciferase-tagged ELG1 (AID 493107);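 also: cells co-treated with the DNA-damaging agent 5-fluorouridine alongside compound; series mostly up to about 46 µM; inhibitors lower the ELG1-luciferase luminescence signal; nearly all actives have a fitted effect of over 70% in size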
Outline: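 HEK293T cells expressing luciferase-tagged ELG1, 2,000 per well, treated with 5-fluorouridine plus compound for 16 h at 37 C. ONE-Glo luminescence after 30 min at room temperature reports ELG1 reporter level.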

Sequence of Flap endonuclease 1 (Homo sapiens) (P39748 whole entry, looked up): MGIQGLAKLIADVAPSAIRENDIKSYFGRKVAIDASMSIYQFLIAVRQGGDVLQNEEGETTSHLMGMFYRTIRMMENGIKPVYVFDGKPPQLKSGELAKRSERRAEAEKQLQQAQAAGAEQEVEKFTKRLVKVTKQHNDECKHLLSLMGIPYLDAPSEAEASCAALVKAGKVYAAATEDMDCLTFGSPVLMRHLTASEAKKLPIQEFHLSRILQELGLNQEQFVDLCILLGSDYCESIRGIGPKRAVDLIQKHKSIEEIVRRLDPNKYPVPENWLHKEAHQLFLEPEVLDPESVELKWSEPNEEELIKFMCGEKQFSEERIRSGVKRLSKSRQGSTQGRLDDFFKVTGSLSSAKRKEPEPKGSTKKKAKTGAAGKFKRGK
Sequence of Galactokinase (Homo sapiens) (P51570 whole entry, looked up): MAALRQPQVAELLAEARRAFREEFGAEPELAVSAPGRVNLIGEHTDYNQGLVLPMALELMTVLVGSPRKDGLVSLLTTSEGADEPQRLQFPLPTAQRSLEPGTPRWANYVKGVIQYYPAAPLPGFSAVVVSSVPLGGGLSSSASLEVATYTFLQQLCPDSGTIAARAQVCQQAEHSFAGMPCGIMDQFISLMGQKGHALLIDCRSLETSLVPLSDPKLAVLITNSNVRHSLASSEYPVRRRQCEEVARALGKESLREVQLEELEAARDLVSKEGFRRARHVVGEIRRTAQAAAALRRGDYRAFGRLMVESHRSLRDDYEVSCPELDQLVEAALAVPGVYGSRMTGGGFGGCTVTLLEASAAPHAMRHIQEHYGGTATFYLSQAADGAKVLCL
Sequence of Chromobox protein homolog 1 (Homo sapiens) (P83916 whole entry, looked up): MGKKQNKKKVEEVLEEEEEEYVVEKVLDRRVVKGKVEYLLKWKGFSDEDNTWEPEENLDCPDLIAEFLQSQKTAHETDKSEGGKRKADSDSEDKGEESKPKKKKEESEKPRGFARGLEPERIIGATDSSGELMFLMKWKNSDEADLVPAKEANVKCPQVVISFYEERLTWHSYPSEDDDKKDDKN
Sequence of D(1A) dopamine receptor (Homo sapiens) (P21728 whole entry, looked up): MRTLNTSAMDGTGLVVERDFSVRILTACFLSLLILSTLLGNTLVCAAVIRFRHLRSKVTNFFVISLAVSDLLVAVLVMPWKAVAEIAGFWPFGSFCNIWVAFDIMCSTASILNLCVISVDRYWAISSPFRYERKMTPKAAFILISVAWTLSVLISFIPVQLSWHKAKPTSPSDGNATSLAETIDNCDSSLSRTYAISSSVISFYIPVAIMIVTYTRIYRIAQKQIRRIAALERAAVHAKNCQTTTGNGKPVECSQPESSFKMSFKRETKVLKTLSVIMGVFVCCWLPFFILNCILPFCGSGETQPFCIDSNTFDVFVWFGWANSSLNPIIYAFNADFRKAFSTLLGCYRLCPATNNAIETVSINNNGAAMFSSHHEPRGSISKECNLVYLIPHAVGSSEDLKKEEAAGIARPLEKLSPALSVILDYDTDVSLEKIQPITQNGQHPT
Sequence of M-phase phosphoprotein 8 (Homo sapiens) (Q99549 whole entry, looked up): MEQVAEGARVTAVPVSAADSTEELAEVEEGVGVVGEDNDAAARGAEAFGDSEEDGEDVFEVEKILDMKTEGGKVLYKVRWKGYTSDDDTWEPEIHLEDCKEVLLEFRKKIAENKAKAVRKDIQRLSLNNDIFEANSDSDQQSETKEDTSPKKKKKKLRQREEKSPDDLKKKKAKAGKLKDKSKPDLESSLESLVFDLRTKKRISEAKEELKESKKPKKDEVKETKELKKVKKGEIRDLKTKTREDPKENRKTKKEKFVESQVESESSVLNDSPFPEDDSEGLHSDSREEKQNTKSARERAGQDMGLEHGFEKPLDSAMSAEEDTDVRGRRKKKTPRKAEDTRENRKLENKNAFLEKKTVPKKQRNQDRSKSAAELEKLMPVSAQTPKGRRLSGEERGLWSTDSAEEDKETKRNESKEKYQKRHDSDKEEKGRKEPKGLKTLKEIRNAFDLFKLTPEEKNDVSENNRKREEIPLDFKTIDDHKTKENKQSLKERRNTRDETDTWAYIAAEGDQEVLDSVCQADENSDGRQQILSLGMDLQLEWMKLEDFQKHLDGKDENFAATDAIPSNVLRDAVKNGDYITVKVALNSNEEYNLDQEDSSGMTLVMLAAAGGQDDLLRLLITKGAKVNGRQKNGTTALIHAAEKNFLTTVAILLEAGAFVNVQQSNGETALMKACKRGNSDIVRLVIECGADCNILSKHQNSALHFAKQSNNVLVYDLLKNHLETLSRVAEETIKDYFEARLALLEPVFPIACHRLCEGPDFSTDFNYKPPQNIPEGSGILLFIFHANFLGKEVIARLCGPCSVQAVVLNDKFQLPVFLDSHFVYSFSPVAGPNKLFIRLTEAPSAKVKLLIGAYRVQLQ
Sequence of ATPase family AAA domain-containing protein 5 (Homo sapiens) (Q96QE3 whole entry, looked up, the tested form may be a part): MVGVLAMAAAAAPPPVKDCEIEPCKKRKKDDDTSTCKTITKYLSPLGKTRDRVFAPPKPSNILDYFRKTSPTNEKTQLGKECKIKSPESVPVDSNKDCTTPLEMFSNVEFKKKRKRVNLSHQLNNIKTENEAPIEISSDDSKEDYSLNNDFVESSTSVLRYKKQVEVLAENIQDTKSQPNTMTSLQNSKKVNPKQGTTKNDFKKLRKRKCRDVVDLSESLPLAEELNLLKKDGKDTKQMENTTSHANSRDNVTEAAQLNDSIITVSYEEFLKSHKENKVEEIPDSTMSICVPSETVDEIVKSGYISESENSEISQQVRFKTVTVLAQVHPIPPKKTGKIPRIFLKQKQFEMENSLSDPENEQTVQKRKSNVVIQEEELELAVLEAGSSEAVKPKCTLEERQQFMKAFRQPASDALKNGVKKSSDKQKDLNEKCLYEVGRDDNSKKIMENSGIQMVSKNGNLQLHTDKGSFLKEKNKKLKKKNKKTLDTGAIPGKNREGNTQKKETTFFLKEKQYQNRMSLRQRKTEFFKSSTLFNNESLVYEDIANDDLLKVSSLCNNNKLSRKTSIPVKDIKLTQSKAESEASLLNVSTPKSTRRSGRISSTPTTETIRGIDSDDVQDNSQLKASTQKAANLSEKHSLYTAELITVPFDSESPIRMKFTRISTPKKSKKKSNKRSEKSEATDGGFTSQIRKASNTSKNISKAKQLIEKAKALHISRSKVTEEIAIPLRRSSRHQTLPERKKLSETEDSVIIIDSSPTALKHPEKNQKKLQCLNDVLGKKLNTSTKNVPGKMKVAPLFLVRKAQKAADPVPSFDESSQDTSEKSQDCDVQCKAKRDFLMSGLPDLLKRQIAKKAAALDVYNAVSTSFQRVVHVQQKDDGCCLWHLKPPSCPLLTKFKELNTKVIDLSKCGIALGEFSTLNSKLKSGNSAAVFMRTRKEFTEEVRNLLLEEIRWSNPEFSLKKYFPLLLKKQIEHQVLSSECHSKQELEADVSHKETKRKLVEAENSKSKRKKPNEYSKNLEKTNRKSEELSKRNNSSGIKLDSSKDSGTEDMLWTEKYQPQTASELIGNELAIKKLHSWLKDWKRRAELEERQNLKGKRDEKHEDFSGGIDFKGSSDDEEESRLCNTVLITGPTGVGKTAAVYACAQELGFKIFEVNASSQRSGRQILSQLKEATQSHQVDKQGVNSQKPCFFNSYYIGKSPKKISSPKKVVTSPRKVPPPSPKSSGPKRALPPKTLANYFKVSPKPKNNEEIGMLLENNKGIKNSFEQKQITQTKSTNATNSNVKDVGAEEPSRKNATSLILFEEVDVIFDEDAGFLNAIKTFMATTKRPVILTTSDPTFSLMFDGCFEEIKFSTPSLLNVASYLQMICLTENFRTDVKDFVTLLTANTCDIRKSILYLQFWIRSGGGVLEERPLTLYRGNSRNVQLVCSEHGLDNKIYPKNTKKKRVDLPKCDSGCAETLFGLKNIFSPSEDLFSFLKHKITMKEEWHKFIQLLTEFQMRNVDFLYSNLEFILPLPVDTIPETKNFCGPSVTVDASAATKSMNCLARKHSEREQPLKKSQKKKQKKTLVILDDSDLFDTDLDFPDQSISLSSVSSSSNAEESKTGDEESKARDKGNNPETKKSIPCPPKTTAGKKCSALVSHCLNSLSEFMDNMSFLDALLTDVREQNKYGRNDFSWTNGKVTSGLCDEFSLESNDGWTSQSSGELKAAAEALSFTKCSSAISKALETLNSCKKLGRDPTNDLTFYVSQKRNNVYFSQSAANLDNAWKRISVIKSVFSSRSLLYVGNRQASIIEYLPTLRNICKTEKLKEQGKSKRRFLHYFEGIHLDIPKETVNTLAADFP
Sequence of Transient receptor potential cation channel subfamily V member 1 (Homo sapiens) (Q8NER1 whole entry, looked up): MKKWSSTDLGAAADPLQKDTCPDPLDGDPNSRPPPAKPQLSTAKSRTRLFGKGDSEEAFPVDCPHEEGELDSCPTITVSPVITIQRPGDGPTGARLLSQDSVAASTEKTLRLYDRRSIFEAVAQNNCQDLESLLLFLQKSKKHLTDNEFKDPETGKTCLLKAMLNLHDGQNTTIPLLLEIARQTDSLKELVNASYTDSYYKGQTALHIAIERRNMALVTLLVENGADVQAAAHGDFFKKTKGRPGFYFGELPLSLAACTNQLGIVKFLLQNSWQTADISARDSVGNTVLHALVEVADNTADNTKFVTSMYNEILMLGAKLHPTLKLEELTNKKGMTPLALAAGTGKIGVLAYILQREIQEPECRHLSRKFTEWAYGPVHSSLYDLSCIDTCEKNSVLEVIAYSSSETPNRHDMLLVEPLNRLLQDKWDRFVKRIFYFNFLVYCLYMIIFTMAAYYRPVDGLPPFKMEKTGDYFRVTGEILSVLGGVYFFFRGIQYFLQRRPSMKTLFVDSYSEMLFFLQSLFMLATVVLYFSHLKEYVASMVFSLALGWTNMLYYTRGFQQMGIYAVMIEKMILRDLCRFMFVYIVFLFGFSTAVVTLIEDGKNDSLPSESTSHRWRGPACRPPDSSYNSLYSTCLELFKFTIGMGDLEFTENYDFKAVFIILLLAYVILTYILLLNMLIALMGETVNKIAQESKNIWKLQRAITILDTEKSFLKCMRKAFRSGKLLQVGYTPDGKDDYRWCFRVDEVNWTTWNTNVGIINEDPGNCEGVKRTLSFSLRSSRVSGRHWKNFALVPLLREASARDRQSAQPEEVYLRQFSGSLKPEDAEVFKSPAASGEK

O=C(CCCCCN1CCN(c2ccccc2-c2ccccc2)CC1)NC1CCCc2ccccc21 (centres undefined)
inactive: Potency [1] | Potency [2] | Potency [3] | outcome [4] | Potency [5] | Potency [6] | Potency [8] | outcome [9]
active: Potency [7] 7.08 µM

COc1cc2nc(N3CCN(C(=O)OCc4ccccc4)C(C(=O)NC(C)(C)C)C3)nc(N)c2cc1OC (centres undefined)
inactive: Potency [1] | Potency [2] | Potency [10] | Potency [11] | outcome [12] | outcome [13] | Potency [5] | Potency [7] | Potency [8] | Potency [14] | outcome [9] | Potency [15]
-20.4%: viability change [14]

CCCCCCCCc1ccc(-c2ccc(C(=O)O)cc2)cc1
inactive: Potency [1] | Potency [2] | Potency [10] | Potency [11] | outcome [4] | Potency [5] | Potency [6] | Potency [7] | Potency [8] | Potency [16] | outcome [9]

Nc1nc(Cl)nc2c1ncn2[C@@H]1O[C@H](COP(=O)(O)OP(=O)(O)OP(=O)(O)O)[C@@H](O)[C@H]1O
3.12%: viability change [14]
inactive: Potency [1] | Potency [2] | Potency [10] | Potency [11] | outcome [4] | Potency [6] | Potency [14] | outcome [9]

CCOC(=O)N1CCN(/[N+]([O-])=N/Oc2ccc([N+](=O)[O-])cc2[N+](=O)[O-])CC1
active: Potency [2] 6.7 µM
inactive: Potency [1] | Potency [3] | Potency [10] | outcome [4] | Potency [5] | Potency [6] | Potency [8] | outcome [9]

O=C(/C=C/c1ccc(O)c(O)c1)OCCc1ccccc1
active: Potency [8] 20.6 µM
-1.73%: viability change [14]
inactive: Potency [1] | Potency [2] | Potency [3] | outcome [4] | outcome [12] | outcome [13] | Potency [6] | Potency [7] | Potency [14] | outcome [9] | Potency [15]

OCC1O[C@H]([S-])[C@H](O)[C@@H](O)[C@@H]1O.[Au+] (some centres undefined)
active: Potency [2] 0.0752 µM | Potency [10] 1.5 µM | Potency [11] 2 µM
inactive: Potency [1] | outcome [4] | Potency [5] | Potency [6] | Potency [7] | Potency [8] | Potency [16] | Potency [14] | outcome [9]
-19.1%: viability change [14]

CCCCCCCCCCCCCCCCCC(=O)OC(CC(=O)O)C[N+](C)(C)C (centres undefined)
inactive: Potency [1] | Potency [2] | Potency [10] | Potency [11] | outcome [4] | outcome [12] | outcome [13] | Potency [6] | Potency [8] | Potency [16] | outcome [9] | Potency [15]
active: Potency [5] 11.2 µM

Cc1nc2sccn2c(=O)c1CCN1CCC(=C(c2ccccc2)c2ccc(F)cc2)CC1
inactive: Potency [1] | Potency [2] | Potency [3] | Potency [10] | outcome [4] | Potency [8] | Potency [14] | outcome [9]
0.941%: viability change [14]
